These results are taken from PubChem BioAssay (Tox21).

Results filed as inconclusive are left out. Unmarked numbers belong to inactive results. The call rests on the fitted dose curve; in most records, active means well fitted cell-killing curve with a large enough effect in the repeat runs; inconclusive means weak or mixed curves, or effect the other way; inactive means flat fitted curve, though single readings scatter.
On the % scale 0 is the no-effect control and ±100 the full control effect.

A short description of the test: qHTS assay to identify small molecule antagonists of the constitutive androstane receptor (CAR) signaling pathway - cell viability counter screen (AID 1224837). Further: nearly all actives have a fitted effect of over 45% in size. As to conditions: HepG2-CYP2B6-hCAR viability, CellTiter-Fluor, 23 h, co-treated with 50 nM CITCO; series mostly up to 92.4 µM; activity change, negative = cytotoxicity: at the top concentration. An excerpt: National Center for Advancing Translational Sciences [NCATS]
NIH Chemical Genomics Center [NCGC]
U.S. Environmental Protection Agency [EPA]
National Institutes of Environmental Health Sciences [NIEHS]
National Toxicology Program [NTP]
U.S. Food and Drug Administration [FDA]
The constitutive androstane receptor (CAR) is a nuclear receptor which regulates multiple drug metabolizing enzymes (DMEs) and transporters. Activating CAR will generally increase the transcription and subsequent translation of CYP2B6 and CYP3A4. These two DMEs represent about 50% of the drug metabolizing potential in the body. When CAR is deactivated, the metabolizing potential in the body will decrease, subsequently increasing the toxicity in the body or lowering the therapeutic potential of a pro-drug. Recently, there have also been studies performed indicating CARs role in energy metabolism and cancer therapy. Therefore, inhibiting CARs activity could have a potential effect on diabetes and cancer. Identifying environmental toxins and compounds which modulate CAR, through the use of the Tox21 10K compound collection, will be an important step in determining the toxicity and potential therapeutic effects these factors will have on the human body. To differentiate true CAR antagonists from cytotoxic substances, the assay is multiplexed with a cell viability assay.
Tox21 Assay Protocol Summary:
A double-stable (hCAR and CYP2B6-2.2kb) transfected cell line, derived from human hepatoma (HepG2) cells, was utilized for the duration of the quantitative high-throughput screens. The HepG2-CYP2B6-hCAR cells were dispensed at 2500 cells/4 uL/well in 1536-well white solid bottom plates using a Multidrop Combi. After the assay plates were incubated at 37 C/5% CO2 for 4 hrs, 23 nL of compounds at 15 concentrations (from 5-48 columns) or positive control (from 1 to 4 columns) were transferred to the assay plates using a Pintool station. One uL of CITCO (final concentration = 50 nM) was added, using a Flying Reagent Dispenser, inside each well. After a 23 hr incubation period at 37 C/5% CO2, 1 uL of CellTiter-Fluor reagent was added into each well of the assay plates using a Flying Reagent Dispenser. The fluorescence intensity in the plates was then measured using a ViewLux plate reader.
Regarding `C=CC(=O)NC(C)(C)C`, the “activity change, negative = cytotoxicity” value was 3.56%.

As to `CC(C)NC(=O)c1ccccc1N`, the “activity change, negative = cytotoxicity” value is 0.625%.

In the case of `[O-][n+]1ccc(Cl)cc1`, the “activity change, negative = cytotoxicity” value was -4.2%.

As to `FC(F)(Cl)C(F)(Cl)Cl`, the “activity change, negative = cytotoxicity” value is 2.95%.

In the case of `CC(CC(C#N)(c1ccccc1)C(C)C)N(C)C` (stereo not given), the “activity change, negative = cytotoxicity” value was -0.224% [at 42.5 µM].

Regarding `O=C(OC1C[C@H]2CC[C@@H](C1)[N+]21CCCC1)C(O)(c1ccccc1)c1ccccc1` (stereo not given in full), the “activity change, negative = cytotoxicity” value was -2.98% [at 42.5 µM].

Turning to `CC(C)CC(C)(C)C`, the “activity change, negative = cytotoxicity” value is 0.672%.

Turning to `O=C(O)c1ccc(O)c(O)c1`, the “activity change, negative = cytotoxicity” value is -3.47%.

As to `S=c1[nH][nH]c(=S)s1`, the “activity change, negative = cytotoxicity” value is 9.15%.

`O=Cc1ccc(Cl)c([N+](=O)[O-])c1`: the “activity change, negative = cytotoxicity” value was 1.38%.

For the compound `O=c1[nH][nH]c2ccccc12`, the “activity change, negative = cytotoxicity” value is -18%.

`CC(CN=Cc1ccccc1O)N=Cc1ccccc1O` (stereo not given): the “activity change, negative = cytotoxicity” value was -2.41%.

Take `CCOc1ccc(NC(C)=O)cc1N`: the “activity change, negative = cytotoxicity” value was 2.04%.

Take `CC(C)Oc1ccccc1O`: the “activity change, negative = cytotoxicity” value is -7.41%.

On to `CCC(C)C1N=C(C)C(C)S1` (stereo not given), for which the “activity change, negative = cytotoxicity” value was 1.81%.

In the case of `Cc1c(-c2cccnc2)c2ccccc2n1CCCCC(=O)O`, the “activity change, negative = cytotoxicity” value was 2.58%.

With `CCCCCCCCCCCCCCCCC(=O)O`, the “activity change, negative = cytotoxicity” value was 6.73% [at 42.5 µM].

Take `C=C[Si](OCC)(OCC)OCC`: the “activity change, negative = cytotoxicity” value was 4.24%.

Turning to `CCC(C)CCCC(C)(C)O` (stereo not given), the “activity change, negative = cytotoxicity” value is 6.6%.

For the compound `CCCCOC(=O)CC#N`, the “activity change, negative = cytotoxicity” value is 6.17%.

With `CCN(CCCCOC(=O)c1ccc(OC)c(OC)c1)C(C)Cc1ccc(OC)cc1` (stereo not given), the “activity change, negative = cytotoxicity” value is 0.844% [at 42.5 µM].

Regarding `Nc1ccc(C(=O)Oc2ccccc2)c(O)c1`, the “activity change, negative = cytotoxicity” value is 3.21% [at 42.5 µM].

In the case of `CCCCCCCCCCCC(=O)OCC`, the “activity change, negative = cytotoxicity” value is 2.55%.

Regarding `O=C(c1ccc(Cl)cc1)c1ccc(Cl)cc1`, the “activity change, negative = cytotoxicity” value is 3.43%.

As for `CCc1c(C)[nH]c2c1C(=O)C(CN1CCOCC1)CC2` (stereo not given), the “activity change, negative = cytotoxicity” value is -4.11% [at 42.5 µM].

Take `COc1ccc(C(=O)Nc2ccccc2)cc1[N+](=O)[O-]`: the “activity change, negative = cytotoxicity” value is -5.88%.

On to `CC(C)(C(=O)O)c1ccc(C(O)CCCN2CCC(C(O)(c3ccccc3)c3ccccc3)CC2)cc1` (stereo not given), for which the “activity change, negative = cytotoxicity” value is 5.47% [at 42.5 µM].

Turning to `Cc1ccccc1CCO`, the “activity change, negative = cytotoxicity” value is 0.918%.

As to `C[C@H]1C[C@H]2[C@@H]3CCC4=CC(=O)C=C[C@]4(C)[C@@]3(F)[C@@H](O)C[C@]2(C)[C@@]1(O)C(=O)COP(=O)(O)O`, the “activity change, negative = cytotoxicity” value is 6.76%.

Consider `NC(=O)c1ccccc1C(N)=O`, for which the “activity change, negative = cytotoxicity” value was 3.68%.

As for `Cc1cccc(C)c1NC(=O)CN1CCCC1`, the “activity change, negative = cytotoxicity” value was -0.482% [at 42.5 µM].

Take `Oc1ccc(Oc2ccccc2)cc1`: the “activity change, negative = cytotoxicity” value is -3.88%.

`O=C(Cl)c1cc(Cl)cc(Cl)c1`: the “activity change, negative = cytotoxicity” value was 7.65%.

Consider `O=C(OCCOCCOCCOC(=O)c1ccccc1)c1ccccc1`, for which the “activity change, negative = cytotoxicity” value is 5.13%.

Take `CCCCCCCCOCCCN`: the “activity change, negative = cytotoxicity” value is -16.9%.

In the case of `C/C(=C\C(C)CC(C)CC(C)C)C1CC(=O)OC1=O` (stereo not given), the “activity change, negative = cytotoxicity” value was 2.08%.

In the case of `CC1(C)CC(=O)CC(C)(C)N1`, the “activity change, negative = cytotoxicity” value was -4.25%.

As to `O=C(c1ccco1)N1CCNCC1`, the “activity change, negative = cytotoxicity” value is 1.08% [at 42.5 µM].

For the compound `O=C(O)c1ccccc1[N+](=O)[O-]`, the “activity change, negative = cytotoxicity” value is -0.0033%.

As for `CC(C(=O)O)c1ccc2c(c1)Cc1cccnc1O2` (stereo not given), the “activity change, negative = cytotoxicity” value was 10.8% [at 42.5 µM].
